ATXN2 expr inh: ATXN2 expression inhibition; HEK-293 ATXN2-luciferase reporter, luminescence, 24 h; Potency, µM (top dose mostly 57 µM), for the others: at the top dose activity change, negative = inhibition, actives largely listed as inhibitors; actives 0.72% (n = 360,000); AID 1745845; also: % is scaled to controls: 0 for no effect and ±100 for the full control effect; nearly all actives have a fitted effect of over 55% in size
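qHTS (up to 57 uM final) was run with 24 h compound exposure of reporter cells at 37 °C. Each well was multiplexed: SteadyGlo luminescence measured ATXN2-luciferase expression after a fluorogenic Gly-Phe-AFC viability readout (25 uM final).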
Nrf2 block: Nrf2 pathway inhibition | A549 ARE-Fluc reporter, luciferase luminescence, 18-24 h | Potency, µM (titrated, usually from 46 µM), without a hit: at the highest dose activity change, negative = inhibition, usual class: inhibitors | actives 2.1% (n = 360,000) | AID 504444; also: % is scaled to controls: 0 for no effect and ±100 for the full control effect; nearly all actives have a fitted effect of over 60% in size
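In this cell-based qHTS, ARE-driven firefly luciferase in A549 cells reports Nrf2 activity; the luminescent signal after BugLite lysis is the measured value, with a prior CellTiter-Fluor read for cell health.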
A549 tox: counter-screen for Nrf2 inhibitors: cytotoxicity in A549 cells | AID 504648 | Potency, µM (top dose mostly 46 µM), for the others: at the highest dose activity change, negative = cytotoxicity, most hits filed as inhibitors | A549 ARE-Fluc cells, CellTiter-Fluor viability, 18-24 h | actives 0.16% (n = 390,000); also: % is scaled to controls: 0 for no effect and ±100 for the full control effect
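A549 ARE_Fluc cells in 5% FBS OPTI-MEM were exposed to compounds in concentration-response for 18-24 h at 37 deg C. Viability was read by CellTiter-Fluor fluorescence (Ex 405/Em 525) after 30 min, before the luciferase read.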
S2 tox: cell viability loss in ATXN counter-screen; S2 cells (HEK-293 line with an ATXN2-luciferase reporter) viability, CellTiter-Fluor protease fluorescence, 24 h; Potency, µM (top dose mostly 56.7 µM), usual class: cytotoxic; actives 0.49% (n = 400,000); AID 651635; also: nearly all actives have a fitted effect of over 40% in size
Nrf2 ARE act: Nrf2 pathway activation. AREc32 ARE-luciferase reporter (MCF7-derived line), luminescence, 24 h. Potency, µM (series often up to 46.1 µM), for inactives: top-dose activation, hits mostly activators. actives 0.31% (n = 410,000); also: % of control where 0% means no effect; nearly all actives have a fitted effect of over 65% in size
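Quantitative high-throughput format: AREc32 reporter cells, 1000 per well, received compound by pin transfer and were incubated 24 hr at 37 deg C, 5% CO2, before Steady-Glo luminescence detection.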
The depositor's hits bear a star; i = inactive; ? = inconclusive; / = not tested or not shown; [ ] = remark or other dose. Sampled rows, rich in hits. Any-hit rate of the full collection: about 2.9%. Calls follow the shape of the dose curve; as a rule, active = well fitted curve in the direction sought with a large enough effect; inconclusive = small, poorly fitted or top-dose-only effect, or another doubt; inactive = no such curve, though single readings can be large; an effect the other way counts as inactive or inconclusive. Potency is read from the fitted curve at half-maximal effect.

SMILES	ATXN2 expr inh	Nrf2 block	A549 tox	S2 tox	Nrf2 ARE act
COc1cccc(C(=O)Nc2ccc(C(=O)c3ccccc3)cc2)c1	/	?	-7.4%	?	7.1%
COc1ccc(C(C(=O)NC2CCCC2)N(C(=O)c2snc(C(N)=O)c2N)c2cccc(O)c2)cc1 (stereo not drawn)	1.0%	-0.9%	-1.0%	i	0.5%
Cc1ccc(Cl)cc1N1CCN(C(=O)CSc2cc(=O)n(C)c3ccccc23)CC1	?	16.4µM*	-9.8%	i	2.9%
CC1=C(Nc2ccc(C(=O)O)cc2)C(=O)c2ccccc2C1=O	-13.4%	23.1µM*	?	?	1.9%
Cc1cccc(NC(=O)CSc2nc(COc3ccccc3)nc3ccccc23)c1C	-24.5%	25.9µM*	?	i	0.1%
O=S(=O)(c1ccc(F)c(F)c1)N1CCN(CCc2ccccc2)CC1	-32.6%	23.1µM*	0.4%	i	3.7%
O=C(CCN1CCN(c2ccccc2)CC1)N/N=C/c1ccc([N+](=O)[O-])o1	?	20.6µM*	?	i	10.6%
CCCOC(=O)C(C)n1nnc2sc(-c3ccccc3)cc2c1=O (stereo not drawn)	5.3%	20.6µM*	-1.5%	i	13.2%
CCCn1nnnc1-c1cccc(Cl)c1	10.2%	-10.9%	-4.3%	i	-0.4%
CCCC(CCC(=O)Nc1ccc(S(N)(=O)=O)cc1)C(=O)O (stereo not drawn)	-1.4%	?	-9.5%	i	-0.8%
CC(=O)Nc1ccc(NC(=O)COc2ccc(-c3ccc(C#N)cc3)cc2)cc1	-23.6%	8.6%	1.2%	?	0.1%
Cc1ccc([N+](=O)[O-])cc1NC(=O)c1ccccc1	-14.7%	0.7%	-1.8%	i	7.94µM*
Cc1cccc(NC(=O)Cc2ccc(-n3c(C)nc4cccnc43)cc2)c1C	/	/	4.3%	/	3.3%
CC(C)C(N)c1csc(NC(=O)Nc2ccc(OC(F)(F)F)cc2)n1 (stereo not drawn)	?	/	/	20µM*	-3.3%
Cc1nc(-n2[nH]c3c(c2=O)CCCC3)[nH]c(=O)c1Cc1ccccc1	8.91µM*	?	?	17.8µM*	7.1%
C/C(=N\NC(=O)C(c1ccccc1)c1ccccc1)c1ccccn1	3.55µM*	11.6µM*	?	6.31µM*	18.6%
Cc1ccccc1C(=O)N1CCN(S(=O)(=O)c2ccccc2)CC1	-4.4%	11.7%	10.0%	i	0.2%
C=CC(=O)Nc1ccc(N(C)c2ccnc(Nc3ccc(N4CCN(C)CC4)cc3)n2)cc1	-37.3%	14.8%	7.31µM*	14.1µM*	5.0%
O=c1c(-c2ccco2)[n+]([O-])c2ccccc2n1OCc1ccccc1F	-15.8%	?	?	i	?
Cn1c(=O)c2c(nc(NCCc3ccccc3)n2Cc2ccc(Cl)cc2)n(C)c1=O	-32.3%	?	-4.4%	i	1.0%
CC(Oc1ccc2cc(-c3ccccc3)c(=O)oc2c1)C(=O)NCC1CCC(C(=O)O)CC1 (stereo not drawn)	4.8%	8.4%	0.4%	i	-0.1%
CC(=O)c1c(C)[nH]c(C(=O)Nc2nc(-c3ccc(-c4ccccc4)cc3)cs2)c1C	?	23.1µM*	?	i	0.5%
COc1cccc(Cl)c1NC(=O)N1CCN(c2ccnc3cc(Cl)ccc23)CC1	/	23.1µM*	-25.0%	?	5.0%
CC(C)CN1CCC(C(=O)NC(c2ccc(F)cc2)c2ccc3ccccc3n2)CC1 (stereo not drawn)	7.2%	/	/	?	6.3%
CN(Cc1ccc(Cl)cc1)C(=O)CCl	?	?	?	/	-1.1%
SMILES	ATXN2 expr inh	Nrf2 block	A549 tox	S2 tox	Nrf2 ARE act
CC1=NNC(=O)/C1=C\c1cn(-c2ccccc2)nc1-c1ccccc1	?	?	?	26.7µM*	-3.9%
COc1ccc(CNCc2cc3c(C(C)(C)C)nn(-c4ccccc4)c3[nH]c2=O)cc1	?	18.4µM*	-25.0%	?	7.3%
COCc1cc(CN2CCCC2)c(O)c2ncccc12	?	?	-1.9%	?	0.5%
CCOc1ccc(S(=O)(=O)Nc2cccc(Cl)c2)cc1	-31.8%	13µM*	?	i	-0.6%
O=[N+]([O-])c1ccc(O)c(-c2cc(C(F)(F)F)nc(-c3ccccc3)n2)c1	/	?	8.2µM*	?	-1.2%
Cc1c(C(=O)N2CCCC2)oc2c1-c1nn(CC(=O)NC(C)c3ccccc3)cc1CC2 (stereo not drawn)	/	18.4µM*	-4.4%	/	0.6%
CC1CC1C(=O)N1CCN(S(=O)(=O)c2cc(C(F)(F)F)cc(C(F)(F)F)c2)CC1 (stereo not drawn)	?	?	-16.7%	i	-0.3%
